Data: ChEMBL document CHEMBL4513216, “Probing the Open Global Health Chemical Diversity Library for Multistage-Active Starting Points for Next-Generation Antimalarials” (ACS Infect Dis, 2020)
About 2,700 (4%) of roughly 68,000 compounds showed an effect of 50% or more. The sample holds strong results, similar compounds and a random draw of the others, so the mix is not that of the screen.

System: Plasmodium berghei
Experiment: Screen against P. berghei liver stage (PbLuc), transformed with Luciferase, at 2uM
Type: functional, HepG2
Settings: tested at 2 uM

SMILES	INHIBITION
Cn1nc(C2CCN(CC(=O)NC3CC3)CC2)n(-c2ccccc2)c1=O	60.64%
CC(=O)N1CCCC1c1nc(N(C)C)ncc1-c1ccccc1 (configuration not stated)	7.47%
COCC(=O)N1CCn2c(CN3CCN(C)CC3)cnc2C1	-11.88%
CN1CCC(c2nnc3ccc(C(=O)N4CCCCC4)cn23)C1 (configuration not stated)	23.43%
COc1cccc(N2CCN(CC[C@H](O)c3ccccc3)CC2=O)c1	61.75%
Cc1nn(C)c(N2CCOCC2)c1CNC1CCC(O)CC1 (configuration not stated)	-5.7%
O=c1ccc2c(n1CC1CC1)CCC(NCc1cccs1)C2 (configuration not stated)	-26.76%
CNC(=O)c1nc(COc2ccc3c(c2)OCO3)no1	-15.12%
CCCN1C[C@@H]2CC[C@H]1CN(Cc1cccc(O)c1)C2	-1.63%
Cc1nn(C)c(N2CCOCC2)c1CNCC1CCS(=O)(=O)C1 (configuration not stated)	5.17%
Cc1nc(C)n(CC2CCCCN2c2ccnc(-c3ccccc3)n2)n1 (configuration not stated)	-22.89%
O=C(CCC(=O)N1CCC(c2noc3cc(F)ccc23)CC1)NC1CC1	11.87%
CC(C)(C)c1n[nH]c(C2CN(C(=O)CCc3ccco3)CCO2)n1 (configuration not stated)	0.74%
Cc1ccc(NC(=O)CS(=O)(=O)NC2CCC(C)CC2)nc1 (configuration not stated)	59.03%
CCS(=O)(=O)Nc1cnn(Cc2cccc(F)c2)c1	3.58%
NC(=O)CC1CCN(C(=O)c2csc(-c3ccccc3F)n2)CC1	51.96%
CC(C)c1cc(C(=O)NCC(O)C2CCOCC2)nn1C(C)(C)C (configuration not stated)	-31.6%
CCN(C)c1cc(CNC(=O)CNC(=O)CC2CCCCC2)ccn1	-15.05%
Cc1nc(CN2CCC3(CCN(C(=O)c4ccoc4C)CC3)C2)cs1	-13.88%
Cc1nc(C(C)Nc2nc3c(s2)c(C)nn3C)n[nH]1 (configuration not stated)	5.48%
Cc1nc(C2CCCN2Cc2ccon2)no1 (configuration not stated)	1.63%
Cc1ccc(C(=O)N2C[C@H]3CN(Cc4csc(C)n4)C[C@H]3C2)cn1	5.38%

SMILES	INHIBITION
CN(C)CC1CN(Cc2coc(-c3ccc(Cl)cc3)n2)CCO1 (configuration not stated)	35.23%
Cc1cccc(N2CCC(NC(=O)CCCc3cccs3)CC2)n1	-52.85%
CN(Cc1ccccc1CN1CCCC1)C(=O)c1c[nH]c(=O)[nH]1	0.31%
CC(C)CC(C)N(C)C(=O)CCn1cccn1 (configuration not stated)	62.51%
CCc1nc(C2CCCN2C(=O)CCc2nc(C3CC3)no2)no1 (configuration not stated)	-25.46%
CC(=O)N1CCC(Cc2cncc(-c3c(C)n[nH]c3C)n2)C1 (configuration not stated)	23.22%
Cc1c(C(=O)N(C)C)cccc1N(C)S(C)(=O)=O	-0.02%
COCc1nc(C(=O)NS(=O)(=O)c2c(C)c(C)cc(C)c2C)cs1	18.85%
CCC(CNS(C)(=O)=O)Oc1ccccc1F (configuration not stated)	14.69%
COc1ccc(Cl)cc1NCC(=O)NCCNc1ncccn1	-5.6%
CCc1cccnc1NCc1cnc(N2CCOCC2)nc1	-20.29%
CSCCCn1ccnc1-c1cccc(C#N)c1	55.93%
Cc1cnn(CC2CN(Cc3nnc(C(C)C)o3)CCO2)c1 (configuration not stated)	-11.91%
CN(Cc1ccco1)C(=O)c1ccc(=O)n(C)c1	1.13%
Cc1ccc(CN2C[C@@H]3COC[C@H](NS(C)(=O)=O)[C@@H]3C2)s1	8.88%
COCCNC(=O)c1cc(C2CC2)nc2onc(C3CCNC3)c12 (configuration not stated)	5.75%
Cc1nc(C2CCCN(C(=O)c3ccc(Cl)cn3)C2)no1 (configuration not stated)	-29.54%
CSCC(=O)N1CCOC(c2nc(C(C)(C)C)n[nH]2)C1 (configuration not stated)	-17.77%
NC(=O)c1cc(C2CC2)nc2ccc(F)cc12	-28.49%
Cn1ncnc1CNc1ccc2c(c1)N(C(=O)OC(C)(C)C)CCC2	33.49%
CCS(=O)(=O)Nc1cnn(Cc2cccc(C)c2)c1	52.95%
CCCc1nc(C)cc(N2CCNC(C(=O)NCc3cccnc3)C2)n1 (configuration not stated)	19.81%

SMILES	INHIBITION
CCOc1cc(C)ccc1NC(=O)N(C)Cc1cnn(C)c1	17.39%
O=C(NCc1cncc2c1CCN(C1CCOCC1)C2)c1ccno1	36.06%
O=C(COc1ccc(Cl)cc1)NCc1nncn1C1CC1	24.36%
CCS(=O)(=O)N1CCN(C)c2ncccc2C1	4.07%
CC(C)CN1CCC2(CCN(Cc3ccoc3)CC2)C1=O	44.43%
O=C(NCC1CCCOC1)c1ccc(-c2cccs2)[nH]c1=O (configuration not stated)	38.67%
Cc1cnn(CC2CCCN2C(=O)c2ccc3[nH]nnc3c2)c1 (configuration not stated)	53.72%
Cc1cc(CN2CCN(C(=O)NCc3ccco3)CC2)no1	-24.5%
COCCN1CCOCC12CCN(C(=O)c1cccnc1)CC2	0.91%
Cc1ccc(CN2C[C@@H]3CCN(Cc4cccnc4)C(=O)[C@H]3C2)s1	41.38%
Cn1ccnc1CN1CCCC2(CCN(CC3CCCO3)CC2)C1 (configuration not stated)	26.46%
CC(C)OCCSc1nnnn1C1CCOCC1	17.37%
CC1CCC(NS(=O)(=O)CC(=O)Nc2ccc(N3CCCC3)cn2)CC1 (configuration not stated)	-3.25%
CN(Cc1cccnc1)C1CC2(CCN(Cc3ccccn3)CC2)C1	27.9%
Cn1nccc1CCC(=O)N1CCCC(Cc2cccnc2)C1 (configuration not stated)	-24.85%
CC(c1cccc(O)c1)N(C)S(=O)(=O)c1cccnc1 (configuration not stated)	-18.09%
CCS(=O)(=O)CCN1CCCC1c1noc(C2CC2)n1 (configuration not stated)	51.21%
CC(C)C1CN(c2cccc(C#N)n2)CCCN1Cc1ccc(F)cc1 (configuration not stated)	8.26%
NC1CCc2nc(-c3cccnc3)nc(Nc3ccc(F)cc3)c2C1 (configuration not stated)	-13.75%
O=C(c1cccnc1)N1CCC2(CCN(C(=O)c3ccco3)CC2)C1	14.52%
Fc1ccc(CN2CCc3ncnc(C4CC4)c3CC2)cc1	-12.06%
CC(C)c1ncncc1C(=O)N1CCN(Cc2ccsc2)CC1	58.05%

SMILES	INHIBITION
CC(C)c1nc(C2CCCN2Cc2ccno2)no1 (configuration not stated)	-9.3%
CNC(=O)NC(=O)CSC(C)c1ccccc1F (configuration not stated)	20.74%
CCN1CCc2c(CNC(=O)c3nccn3C)cncc2C1	10.71%
O=C(N1CCCC1)N1CCOCC2(C1)CN(c1ccccc1)C(=O)CO2 (configuration not stated)	56.38%
CCn1cncc1Cn1cccc(C(F)(F)F)c1=O	10.1%
Cc1cc(C(=O)N2CCN(Cc3ccsc3)CC2)c(C)n1C1CC1	53.58%
CCc1ncc(CN2C[C@@H]3CC[C@H]2CN(C(=O)C2CCC2)C3)cn1	12.3%
CN(Cc1ncc[nH]1)CC(c1cccs1)N1CCOCC1 (configuration not stated)	62.46%
CC1CN(CC(=O)NCc2ccc(F)cc2)CCN1c1nccs1 (configuration not stated)	-4.29%
CN1CCN(C(=O)NC2CCCC2)Cc2cccnc21	11.87%
CCNC(=O)[C@@H]1C[C@@H](NC(=O)c2ccsc2)CN1CCCSC	68.61%
CCc1n[nH]c(C2CN(Cc3nnc(C4CC4)n3C)CCO2)n1 (configuration not stated)	51.32%
CCCn1ccnc1-c1nccn1CCC(N)=O	43.44%
NC(=O)CCNC(=O)C1(N2CCCCC2)Cc2ccccc2C1	14.19%
CCCC(C)Sc1nnnn1C1CCOCC1 (configuration not stated)	61.27%
O=C(COc1cccnc1)NCc1nncn1C1CCCCC1	57.75%
CC[C@@H](c1ccccc1)n1c(CCN)n[nH]c1=O	31.69%
CCN1c2ccc(-c3cncn3CC(=O)NC(C)(C)C)cc2CC1C (configuration not stated)	51.57%
CCOc1ccc2[nH]c(=O)c(CN3CCN(S(N)(=O)=O)CC3)cc2c1	43.05%
O=C(COc1cc(Cl)cc(Cl)c1)NCc1nncn1C1CC1	-13.8%
O=C1CCC(C(=O)N(Cc2ccsc2)CC2CCCO2)=NN1 (configuration not stated)	50.59%
COc1cccc(C(O)CN2CCN(C(=O)c3ccsc3)CC2)c1 (configuration not stated)	38.49%

SMILES	INHIBITION
CCc1nn(C)c(CC)c1CNC(=O)Nc1cccc2c1CCN2C	-1.56%
CCn1cc(C(=O)N(C)Cc2c(F)cccc2Cl)cn1	53.13%
COc1ccc(CNC(=O)NC2CCC(O)CC2)c(C(F)(F)F)c1 (configuration not stated)	24.83%
CC(C)CN1CCN(C(=O)Nc2cc(C(F)(F)F)c[nH]c2=O)CC1	54.85%
CCNC(=O)[C@@H]1C[C@@H](NC(=O)c2ccc(C#N)cc2)CN1CCCSC	22.89%
Cc1n[nH]c(C2CN(Cc3nnc(C4CC4)n3C)CCO2)n1 (configuration not stated)	-82.49%
CN(CCNC(=O)N1CCN(Cc2ccon2)CC1)c1ccccc1	-5.97%
CC1(CCNC(=O)NCc2ccsc2)OCCO1	57.23%
CC(C)N1CC(C(=O)NCc2ccnc(-n3cccn3)c2)CC1=O (configuration not stated)	-47.05%
Cn1c(CC2CCS(=O)(=O)C2)nnc1SCCOc1cccc(Cl)c1 (configuration not stated)	42.62%
CCCC(=O)N1CCC2(CC1)CC(NC(C)=O)c1ccccc1O2 (configuration not stated)	-25.44%
COCCOCC(=O)NCc1ccc(N(C)C)nc1	64.08%
COCCC(=O)N1CCCC(CCC(=O)Nc2ccc(Cl)cc2)C1 (configuration not stated)	-0.62%
COCc1cnc2n1CCN(C(=O)c1cc3ccccc3o1)C2C (configuration not stated)	-29.49%
COCCC(=O)NCC1COc2cc(OC)ccc2C1 (configuration not stated)	-26.75%
Nc1ncc(C(=O)N2CCC(O)(CO)CC2)c(-c2ccccc2)n1	32.04%
CN(CC(=O)Nc1ccccc1C(=O)NC1CC1)Cc1ccccc1Cl	19.66%
COc1ccc(C(=O)N2CCOc3ccncc32)cc1	-21.39%
Cc1cc(NC(=O)C(C)N2CCN(c3nc(C)ns3)CC2)on1 (configuration not stated)	22.29%
